Our source for the outcome and AC50 values is PubChem BioAssay (EPA / NIEHS).

As a reminder, the AC50 is the midpoint of the concentration-response curve, whichever way the signal moves.

Each structure is given as a SMILES string. Values joined by “and” are separate entries in the source; they are usually repeats but may differ in a detail not shown here. Equal entries are not always repeated. Active and inactive are the calls of the source. How the source made its calls: active means hit-call score of the fitted dose curve at least 0.9, where 1 is the maximum; inactive means score below 0.9.

Read-out in the experiment: Monokine induced gamma interferon (MIG), CXCL9 (gene 4283)
In words: BSK_hDFCGF_MIG: BioMAP Diversity Plus: hDFCGF Assay for Monokine induced gamma interferon (MIG) Biomarker Activity (AID 2283063). Particulars: primary human foreskin fibroblasts; actives raise or lower the signal. How it is done:
BSK_hDFCGF is a cell-based, multiplexed-readout assay that uses foreskin fibroblast, a human skin primary cell, with measurements taken at 24 hours after chemical dosing in a 96-well plate.BSK_hDFCGF_MIG is an assay component measured in the BSK_hDFCGF assay. It measures MIG antibody related to regulation of gene expression using ELISA technology.Data from the assay component BSK_hDFCGF_MIG was analyzed into 1 assay endpoint. This assay endpoint, BSK_hDFCGF_MIG, was analyzed with bidirectional fitting relative to DMSO as the negative control and baseline of activity. Using a type of binding reporter, gain or loss-of-signal activity can be used to understand changes in the signaling as they relate to the gene CXCL9. Furthermore, this assay endpoint can be referred to as a primary readout, because this assay has produced multiple assay endpoints where this one serves a signaling function. To generalize the intended target to other relatable targets, this assay endpoint is annotated to the cytokine intended target family, where the subfamily is chemotactic factor.
The levels of cell surface (or secreted, indicated by the prefix "s") biomarker endpoints were measured by ELISA. Overt cytotoxicity to cells in confluent adherent cultures (all systems other than the BT system) was assessed by measuring total protein levels using sulforhodamine B (SRB) staining in parallel cultures at the time of biomarker measurements, indicated as SRB endpoints. For proliferation assays for adherent cell types, individual cell types are cultured at sub-confluence and relative cell numbers quantified by SRB staining at time points optimized for each system (48 h: 3C and CASM3C systems; 72 h: BT and HDF3CGF systems; 96 h: SAg system). SRB was performed by staining cells with 0.1% SRB after fixation with 10% TCA and reading wells at 560 nm.Viability and proliferation of PBMC (T cells) was quantified by Alamar Blue reduction for the SAg and BT systems. For PBMC viability (referred to as PBMC Cytotoxicity within the assay endpoint names), cells were plated (75,000/well in a 96-well plate) and then chemical samples added for 1 h before addition of activators, SEB and TSST-1 (20 ng/mL final concentration each). Cells were incubated for 90 h. Then, Alamar Blue (20 uL/well) (Invitrogen, Cat DAL1100) was added for 6 h, and the plates were read with a fluorescence microplate reader at 546/580 nm (excitation/emission). For PBMC proliferation, cells were plated and activated as above but incubated for only 16 h prior to addition of Alamar Blue. Plates were read after 6 h.
Take `O=[N+]([O-])c1ccc(Cl)cc1`: the outcome was inactive.

For the compound `COCC(=O)N(c1c(C)cccc1C)N1CCOC1=O`, the outcome was inactive. Same read-out and setting: next, `O=c1c2ccccc2c(=O)c2c1cc(Cl)c1[nH]c3c([nH]c12)c(Cl)cc1c(=O)c2ccccc2c(=O)c13`: “inactive”.

For the compound `CCCOC(=O)c1ccccc1C(=O)OCCC`, the outcome was inactive. Turning to `CC(C)(c1cc(Cl)c(O)c(Cl)c1)c1cc(Cl)c(O)c(Cl)c1`, the AC50 was 14.8 µM (active). On to `Cc1ccc(OP(=O)(Oc2ccc(C)cc2)Oc2ccc(C)cc2)cc1` (tested in a mixture with another compound), for which the outcome was inactive. Still for that read-out and setting: then `Oc1cc(Cl)ccc1Cl`, with “inactive”. `Clc1ccc(-c2ccccc2)cc1`: the outcome was inactive. Still for that read-out and setting: then `CC1(C)[C@H](C(=O)O[C@H](C#N)c2cccc(Oc3ccccc3)c2)[C@@H]1C=C(Br)Br`, with “inactive”; and `CC(C)COP(=O)(OCC(C)C)OCC(C)C`, with “inactive”; and `O=P1(NCCCl)OCCCN1CCCl` (stereo not drawn), with “inactive”.

Regarding `CC(=O)/C=C/c1ccccc1`, the outcome was inactive. Regarding `[Cd+2].[Cl-].[Cl-]`, the AC50 was 9.86 µM (active) and 5.69 µM (active). On the same count and under the same terms, next, `CC(C)CCCCCCCOP(=O)(Oc1ccccc1)Oc1ccccc1`: 11 µM (active). As for `O=c1[nH]c(Cl)c(Cl)cc1Cl`, the result was inactive. Still for that read-out and setting: then `CCCC[N+](CCCC)(CCCC)CCCC`, with “inactive”. As to `O=C1C=CC(=O)C=C1`, the AC50 is 11.2 µM (active) and 28.8 µM (active).

In the case of `N#CCCCCC#N`, the outcome was inactive.

Take `O=C(CCl)c1ccccc1`: the AC50 is 6.78 µM (active). As for `COC(C)(C)CCC[C@H](C)C/C=C/C(C)=C/C(=O)OC(C)C`, the AC50 was 33.2 µM (active). The same measure, in the same setting: next, `C=CC(=O)OCC(CC)CCCC` (stereo not drawn): 30.5 µM (active).

Consider `COc1ccc(CO)cc1`, for which the result was inactive. Same read-out and setting: then `CC(C)CCCCCCCOC(=O)c1ccccc1C(=O)OCCCCCCCC(C)C`, with “inactive”. With `O=C1C(Cl)=C(Cl)C(=O)C(Cl)=C1Cl`, the AC50 is 31.4 µM (active).

As to `CCCCCCCCCCCC#N`, the AC50 is 29.7 µM (active). As to `CC(C)(C)C(O)C(Oc1ccc(-c2ccccc2)cc1)n1cncn1` (stereo not drawn), the result was inactive. On the same count and under the same terms, then `Nc1ccc(-c2ccc(N)c(N)c2)cc1N`, with “inactive”; and `O=S(=O)(c1ccccc1)c1ccccc1`, with “inactive”. Still for that read-out and setting: next, `CC(C)(C)C(=O)CCl`: “inactive”; `C=CCN(CC=C)C(=O)C(Cl)Cl`: “inactive”. Consider `Oc1ccc(C2(c3ccc(O)cc3)c3ccccc3-c3ccccc32)cc1`, for which the AC50 is 3.38 µM (active) and 2.61 µM (active).

In the case of `CCC(C)c1cc([N+](=O)[O-])cc([N+](=O)[O-])c1OC(=O)C=C(C)C` (stereo not drawn), the AC50 was 9.88 µM (active). Take `CNC(=O)Oc1cc(C)c(SC)c(C)c1`: the result was inactive. The same measure, in the same setting: then `O=[N+]([O-])O`, with “inactive”. Same read-out and setting: then `CCc1cc(C)cc(CC)c1-c1c(OC(=O)C(C)(C)C)n2n(c1=O)CCOCC2`, with “inactive”. For `O=C(O)CCCc1ccc(N(CCCl)CCCl)cc1`, the outcome was inactive.

For `c1ccc(Nc2ccc3ccccc3c2)cc1`, the result was inactive. For `O=[N+]([O-])C=Cc1ccccc1`, the AC50 is 2.4 µM (active).
